Data as given in PubChem BioAssay (Tox21).
Several values for one entry are separate records, joined by “and”; a condition that tells them apart may be missing. Equal values may be shown once. Inconclusive results are not listed. Activity calls are given as the source filed them. Unless noted, calls follow the shape of the dose curve; as a rule, active = well fitted curve in the direction sought with a large enough effect in the repeat runs; inconclusive = weak or mixed curves; inactive = no such curve, though single readings can be large; an effect the other way counts as inactive or inconclusive.

Assays:
[1] = qHTS assay to identify small molecule antagonists of the estrogen related receptor (ERR) signaling pathway from Tox21 library - cell viability counter screen (AID 1224834); also: nearly all actives have a fitted effect of over 30% in size; also: potency is read from the fitted curve at half-maximal effect
In short: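 Viability readout (CellTiter-Fluor fluorescence, 30 min at 37 C) multiplexed with the ERR assay; cells treated 17.5 h at 37 C with compounds delivered in DMSO.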

[2] = target: Luciferin 4-monooxygenase (Photinus pyralis) (UniProt P08659); experiment: qHTS assay to identify small molecule inhibitors of firefly luciferase (AID 1224835); also: nearly all actives have a fitted effect of over 25% in size; also: potency is read from the fitted curve at half-maximal effect
In short: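 Biochemical qHTS: compounds run as interplate titrations against purified firefly enzyme, with D-luciferin and ATP each at its KM concentration. Light output recorded by CCD imaging.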

[3] = qHTS assay to identify small molecule agonists of the constitutive androstane receptor (CAR) signaling pathway - cell viability counter screen (AID 1224836); also: nearly all actives have a fitted effect of over 45% in size; also: potency is read from the fitted curve at half-maximal effect
In short: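 Counter screen multiplexed with the CAR reporter readout: HepG2 cells co-transfected with hCAR and the CYP2B6-2.2kb construct receive a 15-concentration compound series and 0.75 uM PK11195 (final), then CellTiter-Fluor fluorescence is read after 23 h.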

[4] = qHTS assay to identify small molecule antagonists of the constitutive androstane receptor (CAR) signaling pathway - cell viability counter screen (AID 1224837); also: nearly all actives have a fitted effect of over 45% in size; also: potency is read from the fitted curve at half-maximal effect
In short: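 Fluorescence from CellTiter-Fluor served as the viability signal. Human hepatoma HepG2 cells stably bearing hCAR and CYP2B6-2.2kb received compound plus CITCO (50 nM final) for 23 hr.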

[5] = target: Nuclear receptor subfamily 1 group I member 3 (Homo sapiens) (UniProt Q14994); experiment: qHTS assay to identify small molecule antagonists of the constitutive androstane receptor (CAR) signaling pathway (AID 1224838);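 also: HepG2 cells stably expressing hCAR with CYP2B6 luciferase reporter stimulated by CITCO; nearly all actives have a fitted effect of over 40% in size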; also: potency is read from the fitted curve at half-maximal effect
In short: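 Quantitative HTS in double-stable HepG2-CYP2B6-hCAR cells. After 4 h plating, cells get compound (15 concentrations) and CITCO at 50 nM final, incubate 24 h at 37 C, then ONE-Glo luminescence is read.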

[6] = target: Nuclear receptor subfamily 1 group I member 3 (Homo sapiens) (UniProt Q14994); experiment: qHTS assay to identify small molecule agonists of the constitutive androstane receptor (CAR) signaling pathway (AID 1224839); also: nearly all actives have a fitted effect of over 15% in size; also: potency is read from the fitted curve at half-maximal effect
In short: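 A 15-concentration quantitative screen uses HepG2 cells co-transfected stably with human CAR and CYP2B6-2.2kb reporter. Treatment lasts 24 h with 0.75 uM PK11195 final present; ONE-Glo luminescence is the signal.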

[7] = qHTS assay to identify small molecule antagonists of the estrogen related receptor signaling pathway with the pleiotropic PPARgamma coactivator (PGC) from Tox21 10K library - cell viability counter screen (AID 1224840; active = well fitted cell-killing curve with a large enough effect in the repeat runs, not every such curve was filed as active; also: nearly all actives have a fitted effect of over 40% in size; also: potency is read from the fitted curve at half-maximal effect)
In short: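 Compounds in DMSO, alongside positive and negative controls, were pinned onto PGC/ERR cells (2,000 per well). Exposure lasted 17.5 hours at 37 C, followed by a 30-minute CellTiter-Fluor incubation and fluorescence reading.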

[8] = qHTS assay to identify small molecule antagonists of the estrogen related receptor signaling pathway with the pleiotropic PPARgamma coactivator (PGC) from Tox21 10K library (AID 1224841; call rule not given here; also: actives are mostly falling curves and most rising ones were filed inactive; nearly all actives have a fitted effect of over 50% in size; also: potency is read from the fitted curve at half-maximal effect)
In short: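 Compound exposure ran 18 hours at 37 C in PGC/ERR cells (2,000/well) that had first rested 6 hours in a 37 C/5% CO2 incubator. Luciferase activity was then detected with One-Glo after a 30-minute room-temperature step.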

[9] = qHTS assay to identify small molecule agonists of the estrogen related receptor signaling pathway with the pleiotropic PPARgamma coactivator (PGC) from Tox21 10K library (AID 1224842); also: nearly all actives have a fitted effect of over 15% in size
In short: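 PGC/ERR reporter cell line, 2,000 cells per well, incubated 6 h at 37 C before 23 nL compound in DMSO was added. After 18 h at 37 C, One-Glo luminescence read following 30 min at room temperature.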

[10] = target: Thyrotropin receptor (Homo sapiens) (UniProt P16473); experiment: qHTS assay to identify small molecule agonists of the thyroid stimulating hormone receptor (TSHR) signaling pathway (AID 1224843; calls by dose curve; also: nearly all actives have a fitted effect of over 45% in size)
In short: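 Steps: seed 800 TSHR-HEK293 cells per well; add test compound and hold 30 min at ambient temperature; dispense cAMP-d2 then anti-cAMP cryptate; incubate 1 h at ambient; measure fluorescence intensity.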

Measured: Potency

Sequence of Nuclear receptor subfamily 1 group I member 3 (Homo sapiens) (Q14994 whole entry, looked up): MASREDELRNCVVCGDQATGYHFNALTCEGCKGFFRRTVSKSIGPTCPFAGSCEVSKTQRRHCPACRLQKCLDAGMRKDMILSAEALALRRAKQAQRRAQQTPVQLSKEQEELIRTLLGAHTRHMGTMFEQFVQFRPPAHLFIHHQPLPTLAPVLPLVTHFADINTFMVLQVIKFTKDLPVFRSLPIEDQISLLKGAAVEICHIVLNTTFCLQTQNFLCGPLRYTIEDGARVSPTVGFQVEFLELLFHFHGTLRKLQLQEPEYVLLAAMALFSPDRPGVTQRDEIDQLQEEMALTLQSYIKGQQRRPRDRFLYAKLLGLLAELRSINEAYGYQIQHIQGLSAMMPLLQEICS
Sequence of Luciferin 4-monooxygenase (Photinus pyralis) (P08659 whole entry, looked up): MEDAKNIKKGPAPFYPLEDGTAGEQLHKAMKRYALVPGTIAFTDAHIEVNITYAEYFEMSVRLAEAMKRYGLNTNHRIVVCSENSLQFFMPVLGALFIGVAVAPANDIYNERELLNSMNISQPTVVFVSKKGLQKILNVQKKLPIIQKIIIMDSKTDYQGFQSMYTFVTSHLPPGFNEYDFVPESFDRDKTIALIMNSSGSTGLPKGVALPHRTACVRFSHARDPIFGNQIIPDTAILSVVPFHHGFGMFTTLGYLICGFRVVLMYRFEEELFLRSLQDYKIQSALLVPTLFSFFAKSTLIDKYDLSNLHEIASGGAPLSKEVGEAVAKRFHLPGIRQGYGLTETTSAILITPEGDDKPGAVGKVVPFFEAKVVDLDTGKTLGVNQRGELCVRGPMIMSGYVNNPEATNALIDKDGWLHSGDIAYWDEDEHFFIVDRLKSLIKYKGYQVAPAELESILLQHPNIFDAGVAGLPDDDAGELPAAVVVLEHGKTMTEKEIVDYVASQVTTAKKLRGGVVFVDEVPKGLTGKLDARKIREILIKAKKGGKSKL
Sequence of Thyrotropin receptor (Homo sapiens) (P16473 whole entry, looked up): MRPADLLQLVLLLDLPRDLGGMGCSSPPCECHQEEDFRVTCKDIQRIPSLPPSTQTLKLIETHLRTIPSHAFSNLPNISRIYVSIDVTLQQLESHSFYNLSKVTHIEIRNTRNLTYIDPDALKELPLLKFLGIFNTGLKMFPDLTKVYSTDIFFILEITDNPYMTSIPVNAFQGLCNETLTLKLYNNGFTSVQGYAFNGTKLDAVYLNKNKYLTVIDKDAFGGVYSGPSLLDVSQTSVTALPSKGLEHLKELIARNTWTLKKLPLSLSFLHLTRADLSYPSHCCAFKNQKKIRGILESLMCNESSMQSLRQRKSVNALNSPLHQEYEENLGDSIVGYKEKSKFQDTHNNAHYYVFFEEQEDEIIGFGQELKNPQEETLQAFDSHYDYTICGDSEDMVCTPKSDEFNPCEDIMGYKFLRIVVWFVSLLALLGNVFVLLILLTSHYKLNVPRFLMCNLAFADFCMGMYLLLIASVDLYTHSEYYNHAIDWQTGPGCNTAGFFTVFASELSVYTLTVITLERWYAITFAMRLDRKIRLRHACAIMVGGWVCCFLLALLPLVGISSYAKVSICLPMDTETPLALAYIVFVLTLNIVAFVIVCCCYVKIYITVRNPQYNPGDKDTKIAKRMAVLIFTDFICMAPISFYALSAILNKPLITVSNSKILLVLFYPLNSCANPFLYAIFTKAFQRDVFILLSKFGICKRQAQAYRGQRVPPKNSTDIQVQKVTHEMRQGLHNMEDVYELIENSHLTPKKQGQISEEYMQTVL

O=S1(=O)OC(c2cc(Br)c(O)c(Br)c2)(c2cc(Br)c(O)c(Br)c2)c2ccccc21
active: [1] 25 µM | [2] 10.3 µM | [3] 25 µM | [4] 28.1 µM | [5] 25 µM | [7] 25 µM
inactive: [6]

CC1(C)[C@H](C=C(Cl)Cl)[C@@H]1C(=O)O[C@@H](C#N)c1cccc(Oc2ccccc2)c1
inactive: [1] | [2] | [3] | [4] | [5]

C=CC(=O)OC(C)(C)C
not listed: [8] | [9] | [10]
inactive: all other assays above

COC(N)=O
not listed: [8] | [9] | [10]
inactive: all other assays above

CCOP(=S)(OCC)Oc1nc(Cl)c(Cl)cc1Cl
active: [6] 27.4 µM and 30.6 µM
not listed: [8] | [9] | [10]
inactive: all other assays above

ClCc1ccccc1
not listed: [8] | [9] | [10]
inactive: all other assays above

O=C(NC(=O)c1c(F)cccc1F)Nc1cc(Cl)c(Oc2ncc(C(F)(F)F)cc2Cl)c(Cl)c1
not listed: [8] | [9] | [10]
inactive: all other assays above

COc1c(C(C)(C)C)cc([N+](=O)[O-])c(C)c1[N+](=O)[O-]
active: [6] 24.1 µM
not listed: [8] | [9] | [10]
inactive: all other assays above

CCOP(=S)(OCC)SCSCC
inactive: [1] | [2] | [3] | [4]

O=C(O)COc1ccc(Cl)cc1
inactive: all assays above

[CH3][Sn]([CH3])([Cl])[Cl]
active: [1] 62.1 µM | [8] 69.7 µM and 43.3 µM
not listed: [10]
inactive: all other assays above

COP(=S)(Oc1cc(Cl)c(Br)cc1Cl)c1ccccc1 (configuration not stated)
active: [6] 30.6 µM | [8] 54.5 µM
not listed: [10]
inactive: all other assays above

CCOP(=S)(OCC)Oc1cc(Cl)c(Br)cc1Cl
active: [6] 21.7 µM
not listed: [8] | [9] | [10]
inactive: all other assays above

CCCCCCCCCCOC(=O)c1ccccc1C(=O)OCCCCCCCCCC
not listed: [10]
inactive: all other assays above

O=S(=O)(Cl)c1ccccc1
not listed: [8] | [9] | [10]
inactive: all other assays above

C#CCOC(C(=O)OCCN(C)C)(c1ccccc1)c1ccccc1
inactive: [1] | [2] | [3] | [4] | [5]

O=C=Nc1ccc(Cl)cc1
inactive: [1] | [3] | [4] | [5]
active: [2] 5.64 µM | [6] 6.86 µM

C/C=C/C=O
not listed: [8] | [9] | [10]
inactive: all other assays above

CCOc1ccc(C(C)(C)COCc2cccc(Oc3ccccc3)c2)cc1
active: [6] 6.11 µM
not listed: [8] | [9] | [10]
inactive: all other assays above

BrCC(Br)C1CCC(Br)C(Br)C1 (configuration not stated)
inactive: [1] | [2] | [3] | [4] | [5]

ClCCCCBr
not listed: [8] | [9] | [10]
inactive: all other assays above

CCOC(=O)CBr
not listed: [8] | [9] | [10]
inactive: all other assays above

O=C(CBr)OCc1ccccc1
not listed: [8] | [9] | [10]
inactive: all other assays above

CC(=O)C(C)(C)C
not listed: [10]
inactive: all other assays above

CN(C)c1ccc(N(C)C)cc1
active: [2] 63.5 µM | [6] 61.3 µM
inactive: [1] | [3] | [4] | [5]

CCC(Br)(CC)C(=O)NC(N)=O
not listed: [8] | [9] | [10]
inactive: all other assays above

Cc1cc(=O)[nH]o1
inactive: [1] | [2] | [3] | [4]

c1ccoc1
inactive: [1] | [2] | [3] | [4]

CCCCCCCCCC(=O)O[C@H]1CC[C@H]2[C@@H]3CCC4=CC(=O)CC[C@@H]4[C@H]3CC[C@]12C
not listed: [8] | [9] | [10]
inactive: all other assays above

Cn1sc(Cl)cc1=O
not listed: [10]
inactive: all other assays above

C[C@]12CC[C@H]3[C@@H](CCC4=CC(=O)CC[C@@H]43)[C@@H]1CC[C@@H]2OC(=O)CCC1CCCCC1
not listed: [8] | [9] | [10]
inactive: all other assays above

Cc1ccccc1CCl
not listed: [10]
inactive: all other assays above
